The values that follow come from PMC13494018.

The target of this test is CD276, Q5ZPR3.

A number with no mark means an inactive call. No rule for the calls is given here.

CD276, Q5ZPR3, sequence (Q5ZPR3 whole entry): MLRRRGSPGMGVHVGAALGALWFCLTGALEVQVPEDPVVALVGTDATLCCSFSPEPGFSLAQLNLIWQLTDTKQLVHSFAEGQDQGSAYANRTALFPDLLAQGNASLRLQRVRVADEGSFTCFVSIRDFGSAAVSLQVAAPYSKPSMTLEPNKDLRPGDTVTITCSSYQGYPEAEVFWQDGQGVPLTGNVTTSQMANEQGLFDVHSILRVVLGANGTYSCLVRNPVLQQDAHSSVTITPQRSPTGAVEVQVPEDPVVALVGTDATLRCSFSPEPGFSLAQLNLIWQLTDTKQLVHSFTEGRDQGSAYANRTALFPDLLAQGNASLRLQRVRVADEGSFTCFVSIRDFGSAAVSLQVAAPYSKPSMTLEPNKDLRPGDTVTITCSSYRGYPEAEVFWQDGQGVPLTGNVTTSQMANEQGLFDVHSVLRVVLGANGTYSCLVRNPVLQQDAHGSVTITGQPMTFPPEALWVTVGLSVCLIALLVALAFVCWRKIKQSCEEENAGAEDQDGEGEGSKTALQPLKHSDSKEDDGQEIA

B1: design_621_7e0052dc-ae49-49a0-b99f-9f3ee649cc2f_1278_dldesign_0_cycle1_af2pred (protein)
chain: AANAAEQAARLGKALASAAKNAIEAGNLESARKIAEVAVAAGEEAAELAVKYLEAEDPEAGKIFRELVEEEKARRAAEAA
With B1, the “binding in a display sort” value was “not found”.

B2: design_620_fbd04095-bef7-46a9-992d-f2cb8915922f_1968_dldesign_0_cycle1_af2pred (protein)
chain: DAAVQAAVAAGQAAAERARETGERAREAGDEETAARLEALAQSVDILADGAAATKDAHAAATLQTLVRQAEREVEEAERRLEA
Regarding B2, the “binding in a display sort” value is “not found”.

B3: design_620_fbd04095-bef7-46a9-992d-f2cb8915922f_2025_dldesign_0_cycle1_af2pred (protein)
chain: GLAEVLRASGLALEAYELAEKLAKENPEEGRKAFQEAARLSLRAAARALAIARAFPEIAEFALRLAQRLVELAAEAAEKARELEA
For B3, the “binding in a display sort” value was “not found”.

B4: design_621_7e0052dc-ae49-49a0-b99f-9f3ee649cc2f_1041_dldesign_0_cycle1_af2pred (protein)
chain: DPAAVAAAEDMWAIAQQTWAAFTANAATITPAQARQYAAVFATAAVAMEDAARRVSPELAVGYRARAAEMRARAAAARAAAAA
As for B4, the “binding in a display sort” value is “not found”.

B5: design_621_7e0052dc-ae49-49a0-b99f-9f3ee649cc2f_624_dldesign_0_cycle1_af2pred (protein)
chain: AEAAKKKVEELLAKAKEEAKKALEDPANIEKYRAEMSKLIAEANRIGIASTPEVNTLAGSGIEEVLKLLDEAVKKAK
For B5, the “binding in a display sort” value is “not found”.

B6: design_621_7e0052dc-ae49-49a0-b99f-9f3ee649cc2f_147_dldesign_0_cycle1_af2pred (protein)
chain: MEAAAEIALKTAKAMTKSAVAAAEAGNLEDARQIAETAKEILEATAKKVSPELAKKLKEAAKKATAEAEAAVKAAAARLAA
For the molecule B6, the “binding in a display sort” value is “not found”.

B7: design_621_7e0052dc-ae49-49a0-b99f-9f3ee649cc2f_1011_dldesign_0_cycle1_af2pred (protein)
chain: DLEKKAKEHLEKAKKLAEKAAASNAAEASVYLSQAIEEASKAVELAKKAGPELYKKYSEEATKLVQRASKAVMAKAQAAA
B7: the “binding in a display sort” value was “not found”.

B8: design_621_7e0052dc-ae49-49a0-b99f-9f3ee649cc2f_606_dldesign_0_cycle1_af2pred (protein)
chain: DVAEVLVRTAQAVARQAQAAAALSPEEALAVAQANQQTVAVLLAAAKAAGSAEAVAAAQQAQATVAAVIAAAQARLAA
For the molecule B8, the “binding in a display sort” value was “binds (active)”.

B9: design_621_7e0052dc-ae49-49a0-b99f-9f3ee649cc2f_449_dldesign_0_cycle1_af2pred (protein)
chain: SSNVEKAKELARNLTESAALDPASGALAGRALLAAARNAAAALTPEQSAALAAELRAAVAANQPADPEARALFEQAAAVLAA
For the molecule B9, the “binding in a display sort” value is “not found”.

B10: design_621_7e0052dc-ae49-49a0-b99f-9f3ee649cc2f_162_dldesign_0_cycle1_af2pred (protein)
chain: MGELFAALIEAMRLASEAARLAKAGEKEEAKEKLEKALKLVGEVAKATGTTAIYDETAKKAEASSLEEAARAVMSGAAKIISEAAKKA
Turning to B10, the “binding in a display sort” value is “not found”.

B11: design_620_fbd04095-bef7-46a9-992d-f2cb8915922f_1750_dldesign_0_cycle1_af2pred (protein)
chain: DPAKELARRVVEANLKQLKKLLEEAGKASTEEGKKLAKEAIEKVEKLKKEALASSAAEATALTVKAIEEASKALREIKKLK
In the case of B11, the “binding in a display sort” value is “not found”.

B12: design_621_7e0052dc-ae49-49a0-b99f-9f3ee649cc2f_1226_dldesign_0_cycle1_af2pred (protein)
chain: MEAEEYLEKAKEAAEKAKEAAAKGDLAAANAYLGKAIEYAAKAQEVGTPEIAEKANAELARAVKAVQAVAAKVAAA
Turning to B12, the “binding in a display sort” value was “not found”.

B13: design_621_7e0052dc-ae49-49a0-b99f-9f3ee649cc2f_290_dldesign_0_cycle1_af2pred (protein)
chain: AAAALERAARIALAAAKAMLRTAEATGNAAAAAVAADLAAYAAATARAAGPALAPLAAEAEAVEARARALAA
Consider B13, for which the “binding in a display sort” value is “not found”.

B14: design_621_7e0052dc-ae49-49a0-b99f-9f3ee649cc2f_501_dldesign_0_cycle1_af2pred (protein)
chain: GAEQVAFQTIVAGARHAARLENEEAAKEIAKVYADIAANLSKETQQKVLEAAKKIAKETEAGKKNGEIVVKELEKALEA
Take B14: the “binding in a display sort” value was “not found”.

B15: design_621_7e0052dc-ae49-49a0-b99f-9f3ee649cc2f_452_dldesign_0_cycle1_af2pred (protein)
chain: EEDERRAEELRRRAEEMLEAAKRAASLPPAERARLLGEAARVVEEARELAERDPRYRPVYDLAVAAFNALATAVGRALAAAA
Turning to B15, the “binding in a display sort” value is “not found”.

B16: design_620_fbd04095-bef7-46a9-992d-f2cb8915922f_1915_dldesign_0_cycle1_af2pred (protein)
chain: NEDLKKAAELAKKAAQLAPQPEAAEVAAKAAEAAEKAVGPELGNYALALATLPPAARALGMSNLATSLEKLV
As to B16, the “binding in a display sort” value is “not found”.

B17: design_621_7e0052dc-ae49-49a0-b99f-9f3ee649cc2f_1261_dldesign_0_cycle1_af2pred (protein)
chain: AADSVALGQANAEAMLAVADPSQLPAAAAAIAAASPAVAERARRIGLRLAEAAGADVAAFRAAYDAAVAAAKA
As to B17, the “binding in a display sort” value is “not found”.

B18: design_621_7e0052dc-ae49-49a0-b99f-9f3ee649cc2f_590_dldesign_0_cycle1_af2pred (protein)
chain: SERKESVDAGVKAAADIGKYQAKEIAKEDPEKGAAYLKEVEETYEKALASSPEEAFALTNAAFRANAKLAAAAAAKKAAAA
Consider B18, for which the “binding in a display sort” value is “not found”.

B19: design_620_fbd04095-bef7-46a9-992d-f2cb8915922f_2277_dldesign_0_cycle1_af2pred (protein)
chain: GAAAERAALRDAALAEVDALLAAGAAAAAAAASPVAALLDAHRAAAEVIARLRERDPAAGEEVAAEAQARFSALLRQASASVVA
In the case of B19, the “binding in a display sort” value was “not found”.

B20: design_621_7e0052dc-ae49-49a0-b99f-9f3ee649cc2f_375_dldesign_0_cycle1_af2pred (protein)
chain: SQAAQIALNAAKSLAENIKKYAEVMSEEEAKGAIELLYDLAKYAKKEDPELGKKAEKIAEEAKKYVEKVFKEKKEEEEK
As for B20, the “binding in a display sort” value is “not found”.

B21: design_621_7e0052dc-ae49-49a0-b99f-9f3ee649cc2f_505_dldesign_0_cycle1_af2pred (protein)
chain: AAAAAARAAALAVRDKYAAKAKEYAAEAEKYAPTDARVKELLDQGKAEAAKGDAALAAGDYAAAEGYYALAYAYYSAALNRALA
B21: the “binding in a display sort” value is “not found”.

B22: design_621_7e0052dc-ae49-49a0-b99f-9f3ee649cc2f_591_dldesign_0_cycle1_af2pred (protein)
chain: GEEEEKKKEVIEKRQEVLKLLAEAVRVGMEADPELASKAASESLELIAKADKYLKEGKYEEALAELEKAKEYVEKMLKEAKALLAAKL
In the case of B22, the “binding in a display sort” value was “not found”.

B23: design_621_7e0052dc-ae49-49a0-b99f-9f3ee649cc2f_1174_dldesign_0_cycle1_af2pred (protein)
chain: AEKDEIVEKLLRAAGTATYVAYAFKDDAATKAKATATNQKAREAIQLLGTDFSPEAVALAKEAIEDAEKLKAELEAAQA
Take B23: the “binding in a display sort” value was “not found”.

B24: design_621_7e0052dc-ae49-49a0-b99f-9f3ee649cc2f_216_dldesign_0_cycle1_af2pred (protein)
chain: RMAEVAERIRRTAEEVREGDAETAVRLAAEVLELARREGNEASAHLAANALRAARAGDVERAVVYLEAAAEITALS
With B24, the “binding in a display sort” value is “not found”.

B25: design_621_7e0052dc-ae49-49a0-b99f-9f3ee649cc2f_282_dldesign_0_cycle1_af2pred (protein)
chain: ARAKIVEAAKKAAKEAEAATTRGEVLVALAKAAAVFNRVGDAAGAARVSAAIVQATQLDAAEAKKLAVEVLTAIAEEAA
Regarding B25, the “binding in a display sort” value is “not found”.

B26: design_620_fbd04095-bef7-46a9-992d-f2cb8915922f_2282_dldesign_0_cycle1_af2pred (protein)
chain: AAAEGQALVKQATAYAEEALRLAREGGDPEEVAAKLNLAATYAIKAMNLPATQAQGAKVMDYLGEVAREVAAIRAARAAA
Regarding B26, the “binding in a display sort” value is “not found”.

B27: design_621_7e0052dc-ae49-49a0-b99f-9f3ee649cc2f_687_dldesign_0_cycle1_af2pred (protein)
chain: ALEEALERLKKQAEEAEKAGDKEAAKLAKKGAEQMEKAKTDPVAAMQALLAAAAEADKLAPKVGKVANRVAIEAIRGANAIFRAAQ
Turning to B27, the “binding in a display sort” value was “not found”.

B28: design_621_7e0052dc-ae49-49a0-b99f-9f3ee649cc2f_407_dldesign_0_cycle1_af2pred (protein)
chain: SEAQRLYDAAKTWADIANAAIQQAAADPSTAAVAVAAAKAAVASAKRLAEKAEKLAAKKPEYAPLAKDAKAAVAAAAAAAKAAAA
As for B28, the “binding in a display sort” value is “not found”.

B29: design_621_7e0052dc-ae49-49a0-b99f-9f3ee649cc2f_896_dldesign_0_cycle1_af2pred (protein)
chain: SAAAAAAAAAKAVAAKTAEALVKQAEALIKEAEKSTKEEGLKLRKAAAENYKLAGTLYEQAGDTATAKKLKEEGEKVEKEAEEKA
For the molecule B29, the “binding in a display sort” value is “not found”.

B30: design_620_fbd04095-bef7-46a9-992d-f2cb8915922f_1927_dldesign_0_cycle1_af2pred (protein)
chain: AAAQAALEKMKALAEQALAEIKALSQKDQASIDQGIAVLSRTVTELMTAANQYPEVAAQYAQLAVDLLEQSSKYIRAGRARVAAKEAA
For the molecule B30, the “binding in a display sort” value was “not found”.

B31: design_620_fbd04095-bef7-46a9-992d-f2cb8915922f_2412_dldesign_0_cycle1_af2pred (protein)
chain: ADGSRLTEAFRVAAEARRVGEEAGKLLGEEALEEAERAAAELRRLLAAAMRAMAAGTGADEAVNAALDAARAALAEFEERLKEAR
Take B31: the “binding in a display sort” value is “not found”.

B32: design_620_fbd04095-bef7-46a9-992d-f2cb8915922f_1950_dldesign_0_cycle1_af2pred (protein)
chain: GVAETLKRNLEAAERILKEGEELFETDPAAGAAKFKSAELLATGVVATAEADPSVPEEILKRAKELAKRAKEALEEAEKKVEELKA
Turning to B32, the “binding in a display sort” value is “not found”.

B33: design_620_fbd04095-bef7-46a9-992d-f2cb8915922f_2199_dldesign_0_cycle1_af2pred (protein)
chain: AEAAAQAARASVAAARAAVKDARRIAENAKTPEQLESAKKVLEVARALAEDAERNAKAAGDEELVKLAEEARKEAEEAEKKVREKAEE
With B33, the “binding in a display sort” value is “not found”.

B34: design_620_fbd04095-bef7-46a9-992d-f2cb8915922f_2241_dldesign_0_cycle1_af2pred (protein)
chain: AEKVRELADQMVAIAREAAEKGLSPAEIGAANGQVVDLLEEAYRLAKESGASQEVLDYLNAKNAEANRLLLAAQRA
For the molecule B34, the “binding in a display sort” value is “not found”.

B35: design_621_7e0052dc-ae49-49a0-b99f-9f3ee649cc2f_741_dldesign_0_cycle1_af2pred (protein)
chain: MEELKKAAEAAEKLAEVTLAIAKQADPKLAEKAKKLKEEVKKVYEEGKKDPSTAKEKLKELEKLSKEITELAAEASKLAVAKAA
With B35, the “binding in a display sort” value was “not found”.

B36: design_620_fbd04095-bef7-46a9-992d-f2cb8915922f_2334_dldesign_0_cycle1_af2pred (protein)
chain: LTEEEQKELIIDTIKGLAESAKQFAKASGDPELAKQAEKVAELAKKAIEVTKKGTLEDGVKALSEVSKATMEVAKAA
B36: the “binding in a display sort” value is “not found”.

B37: design_621_7e0052dc-ae49-49a0-b99f-9f3ee649cc2f_121_dldesign_0_cycle1_af2pred (protein)
chain: EEAERKARTAELLKEAIHLGFRGIAVGPEYIKEGAKKLEEAAKLLPEKKPLLEKMAELAKKAAESTPTEALQLTLEMIEIAKEVVE
With B37, the “binding in a display sort” value is “not found”.

B38: design_620_fbd04095-bef7-46a9-992d-f2cb8915922f_2436_dldesign_0_cycle1_af2pred (protein)
chain: EAAKEAEKAYKEAKEAAAAALAAADAAADKVPATAVDVLKRTVTANLKQAEKALKAGDAKAVKAQKKQLELLKEGAAAAA
Consider B38, for which the “binding in a display sort” value is “not found”.
